Results as given in PMC12864922, “TDP-43 directly inhibits mRNA accumulation in neurites through modulation of mRNA stability”.
The full ranking holds about 9,900 sequences; the median of “r (bound/input frequency ratio)” is about 0.7, and the highest 2% start at about 6.5. The sample as a whole holds a higher share of the highest values than the screen did.

B1: ENSMUSG00000022095.101|Fam160b2 (ssRNA)
RNA: GGGAGUUCUACAGUCCGACGAUCGCUUCGAUAUCCGCAUGCUAUGCUCUACCCUCCUGGAGGCUGUUGCAAAAUUCCCAACUGCCUCCUGGCAGAGGCCCAAAGUAUGCUCUGCGCCCAGGCGGGGGCAGCUGCUAACAAGAGCCCUGGCGCAGCUGCAGCCAGGGCAGGCGAGAGCCUUGGAGCUGGGUGCCAGGCUCCAGCUCCAGCUCCAGCUGGUUCCUCUCUGGCGCCUUCUGAACCCGUCUCAGCAAGUCCGAAACACCUGGGCAGAGAGGUCAUUGACCAGGGAUGGGGGCCCUUGCUCUUGCGGUCGCACUAGUGUGGAAUUCUCGGGUGUCAAGG
B2: ENSMUSG00000028439.162|Fam219a (ssRNA)
RNA: GGGAGUUCUACAGUCCGACGAUCGCUUCGAUAUCCGCAUGCUAAAAGGCUCUUCAAGAGCAAGCUUAAGGAAAUACAGUGAGCCAAGUGGCUGUAUGAUAUGGUAUGGUAUGGUAUGGUAUGGUAUGGUAUGGUAUGCACAUGUGUGUGCAUGUGUGUGUGCCUGUGUGUGUGCGUGUGCGUGUGUGUAUGUGUGUGCGUGUGUGUGUGUGUGUGUUGUACCCGAGUGUGUGUUGAGCCUAUCUGUCCAGGGAACCAGAUUGGUGUCCGAGAUGAGGAAAUGGCUGUGGCCUGGGAAAUCAGUCUCUUGCGGUCGCACUAGUGUGGAAUUCUCGGGUGUCAAGG
B3: ENSMUSG00000028439.158|Fam219a (ssRNA)
RNA: GGGAGUUCUACAGUCCGACGAUCGCUUCGAUAUCCGCAUGCUAAAAGUCCAGGAGCCAGGCUUCCAGAAAGGCUCUUCAAGAGCAAGCUUAAGGAAAUACAGUGAGCCAAGUGGCUGUAUGAUAUGGUAUGGUAUGGUAUGGUAUGGUAUGGUAUGGUAUGCACAUGUGUGUGCAUGUGUGUGUGCCUGUGUGUGUGCGUGUGCGUGUGUGUAUGUGUGUGCGUGUGUGUGUGUGUGUGUUGUACCCGAGUGUGUGUUGAGCCUAUCUGUCCAGGGAACCAGAUUGGUGUCCGAGAUGAGGAACUCUUGCGGUCGCACUAGUGUGGAAUUCUCGGGUGUCAAGG
B4: ENSMUSG00000028439.161|Fam219a (ssRNA)
RNA: GGGAGUUCUACAGUCCGACGAUCGCUUCGAUAUCCGCAUGCUAUUCCAGAAAGGCUCUUCAAGAGCAAGCUUAAGGAAAUACAGUGAGCCAAGUGGCUGUAUGAUAUGGUAUGGUAUGGUAUGGUAUGGUAUGGUAUGGUAUGCACAUGUGUGUGCAUGUGUGUGUGCCUGUGUGUGUGCGUGUGCGUGUGUGUAUGUGUGUGCGUGUGUGUGUGUGUGUGUUGUACCCGAGUGUGUGUUGAGCCUAUCUGUCCAGGGAACCAGAUUGGUGUCCGAGAUGAGGAAAUGGCUGUGGCCUGGGAACUCUUGCGGUCGCACUAGUGUGGAAUUCUCGGGUGUCAAGG
B5: ENSMUSG00000028439.160|Fam219a (ssRNA)
RNA: GGGAGUUCUACAGUCCGACGAUCGCUUCGAUAUCCGCAUGCUACCAGGCUUCCAGAAAGGCUCUUCAAGAGCAAGCUUAAGGAAAUACAGUGAGCCAAGUGGCUGUAUGAUAUGGUAUGGUAUGGUAUGGUAUGGUAUGGUAUGGUAUGCACAUGUGUGUGCAUGUGUGUGUGCCUGUGUGUGUGCGUGUGCGUGUGUGUAUGUGUGUGCGUGUGUGUGUGUGUGUGUUGUACCCGAGUGUGUGUUGAGCCUAUCUGUCCAGGGAACCAGAUUGGUGUCCGAGAUGAGGAAAUGGCUGUGGCCCUCUUGCGGUCGCACUAGUGUGGAAUUCUCGGGUGUCAAGG
B6: ENSMUSG00000028439.159|Fam219a (ssRNA)
RNA: GGGAGUUCUACAGUCCGACGAUCGCUUCGAUAUCCGCAUGCUACAGGAGCCAGGCUUCCAGAAAGGCUCUUCAAGAGCAAGCUUAAGGAAAUACAGUGAGCCAAGUGGCUGUAUGAUAUGGUAUGGUAUGGUAUGGUAUGGUAUGGUAUGGUAUGCACAUGUGUGUGCAUGUGUGUGUGCCUGUGUGUGUGCGUGUGCGUGUGUGUAUGUGUGUGCGUGUGUGUGUGUGUGUGUUGUACCCGAGUGUGUGUUGAGCCUAUCUGUCCAGGGAACCAGAUUGGUGUCCGAGAUGAGGAAAUGGCUCUCUUGCGGUCGCACUAGUGUGGAAUUCUCGGGUGUCAAGG
B7: ENSMUSG00000058297.560|Spock2|93:97;225:231 (ssRNA)
RNA: GGGAGUUCUACAGUCCGACGAUCGCUUCGAUAUCCGCAUGCUAACCUGGGGGUGCAAAAGGAGAUUCAAGACAUCCGUACCAAGUCAGGCAGAGCUACCCGCUUCUCAGCCCGUGUCCCACUUAAAACCGUCCGAACACAAAUCACUGAGCUUAGAGUUAAACAUUGUGGUCAAGUGCUUGGGUUCCGUCUGUAGAUUUAAGUGCUGACGUUGUAUCUCUCAGUAAUUUUAGAUGUCUUUUAAAAAAUCUGAACAAGUGUUAGACCCCACACACCGUUGGUGGGCACUCAAGCAUCCCGUGGGCUCUUGCGGUCGCACUAGUGUGGAAUUCUCGGGUGUCAAGG
B8: ENSMUSG00000042529.275|Kcnj12 (ssRNA)
RNA: GGGAGUUCUACAGUCCGACGAUCGCUUCGAUAUCCGCAUGCUAUUACCUGCCACUCACCUCUCUAUCUAGUUGUCGAGUCUAGGGAAGGGCAGAGGGUGGGUCCUGGCCACUGGGUGCCACUGUGGGAGCCGGGGCACCUGUCAUUCUUUCUGAGUAGGUGGGCCUGUAUCCAGAGCAGGGUCUAGGGGCUCCUGCUCCCGGCUCAUCUCAGUGGCCUGAAGCAUUCAAAACUCUAGCCAGCCCCAUCCUCCUCCCUGCCAGAAUGGUCCAGUCCCUGGGCCCUGCUGGAGAGCAGCUCAAACCUCUUGCGGUCGCACUAGUGUGGAAUUCUCGGGUGUCAAGG
B9: ENSMUSG00000042529.296|Kcnj12 (ssRNA)
RNA: GGGAGUUCUACAGUCCGACGAUCGCUUCGAUAUCCGCAUGCUAUCCAGAGCAGGGUCUAGGGGCUCCUGCUCCCGGCUCAUCUCAGUGGCCUGAAGCAUUCAAAACUCUAGCCAGCCCCAUCCUCCUCCCUGCCAGAAUGGUCCAGUCCCUGGGCCCUGCUGGAGAGCAGCUCAAACUGCCUUUCAUCUCUGCCAAAGGCAGGCAGAUGCUGUAUUUUCAAAUUCUCCUGCCCUCUUUUCCCCUUUUUCCCUGUAUUUAUUUAUUGCUUGUGCUAAAGACCAAACUAGCCGCCCCCUUUAGUGCUCUUGCGGUCGCACUAGUGUGGAAUUCUCGGGUGUCAAGG

The binders below were run against TDP-43 (Homo sapiens, UniProt Q13148 1-414) (assay: RNA Bind-n-Seq with designed 260-mer pool; 25 mM Tris-HCl, 150 mM KCl, 3 mM MgCl2, BSA (printed 500 mg/mL), 20 units/mL SUPERase IN; pH not stated; 500 nM RNA pool, 1 h, 4 C; TDP-43 5, 50, 500 nM; high values mean tight binding). Settings: protein: recombinant; tags: SBP (GST cleaved off with PreScission; pGEX-GST-SBP).
Sequence of TDP-43 (Q13148 whole entry): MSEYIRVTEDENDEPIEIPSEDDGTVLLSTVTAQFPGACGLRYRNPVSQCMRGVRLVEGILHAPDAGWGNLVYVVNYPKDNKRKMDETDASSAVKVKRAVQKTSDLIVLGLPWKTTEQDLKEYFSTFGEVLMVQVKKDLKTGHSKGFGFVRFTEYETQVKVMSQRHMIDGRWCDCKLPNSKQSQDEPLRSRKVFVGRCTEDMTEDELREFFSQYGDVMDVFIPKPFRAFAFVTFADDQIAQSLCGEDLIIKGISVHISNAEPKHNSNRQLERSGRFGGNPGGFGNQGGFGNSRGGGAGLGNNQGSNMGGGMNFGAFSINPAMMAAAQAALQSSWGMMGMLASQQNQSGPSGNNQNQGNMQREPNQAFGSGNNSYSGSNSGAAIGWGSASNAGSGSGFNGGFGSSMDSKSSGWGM
How it was run: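 Duplicate measurements used two independent batches of recombinant SBP-tagged TDP-43, which was captured on streptavidin beads at 5, 50 or 500 nM. The beads were incubated with 500 nM of an in vitro-transcribed 260-nt 3′ UTR oligo pool for 1 h at 4 °C in 25 mM Tris-HCl, 150 mM KCl, 3 mM MgCl2, BSA and SUPERase IN. After washing, biotin elution, reverse transcription, PCR amplification and sequencing, binding was expressed as R: each oligo's normalized read abundance in the bound sample over its abundance in input.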
B1 was tested, and the binding signal was 0.743 R (bound/input frequency ratio).
With B2 the binding signal was 8.11 R (bound/input frequency ratio).
With B3 the binding signal was 6.13 R (bound/input frequency ratio).
In the case of B4, the binding signal is reported as 8.09 R (bound/input frequency ratio).
B5 was tested, and the binding signal was 6.51 R (bound/input frequency ratio).
B6 was tested, and the binding signal was 7.39 R (bound/input frequency ratio).
With B7 the binding signal was 0.189 R (bound/input frequency ratio).
With B8 the binding signal was 0.367 R (bound/input frequency ratio).
With B9 the binding signal was 1.65 R (bound/input frequency ratio).
